The record followed here is PubChem BioAssay AID504466 (National Center for Advancing Translational Sciences (NCATS), 2011).

The campaign covered roughly 330,000 compounds. About 4,200 (1.3%) were called active. Another 6% or so got no clear call; they are omitted. What follows is part of a selection rich in actives, with near analogues and random picks from the rest. Unmarked numbers belong to inactive results. Calls come from the whole dose curve; as a rule, active = well fitted activation curve with a large enough effect; inconclusive = small, poorly fitted or top-dose-only effect; inactive = no such curve, though single readings can be large or run the other way.
Potency is the fitted concentration of half-maximal effect.

This test in a line: qHTS screen for small molecules that induce genotoxicity in human embryonic kidney (HEK293T) cells expressing luciferase-tagged ELG1. For activity change, positive = activation: % of control where 0% means no effect. Note: nearly all actives have a fitted effect of over 60% in size. Conditions: HEK293T ELG1-luciferase reporter, luminescence, 16 h; series mostly up to 46 µM; activity change, positive = activation: at the top concentration. The source says:
NIH Molecular Libraries Probe Production Network [MLPCN] NIH Chemical Genomics Center [NCGC] MLPCN Grant: 1 R03 MH092164-01 Assay Provider: Kyungjae Myung, NHGRI, NIH Keywords: MLPCN, qHTS, NCGC, genotoxicity, cancer Assay Overview: Cancer cells divide rapidly compared to normal cells in the body. During cell division, cancer cells need to duplicate their genome by DNA replication. The failure of genome duplication leads to cancer cells' death. Therefore, inhibitors of DNA replication could specifically kill cancer cells. Based on this concept, many chemotherapeutic agents were developed and have been used to treat cancer patients. However, there are a limited number of agents available in the clinical setting, and some of those that do exist have low efficacy and severe side effects. Therefore, if we can find the compounds that effectively block DNA replication either by directly damaging DNA or by inhibiting other cellular mechanisms, the options for cancer treatment will be broadened. With this in mind, we developed a quantitative high-throughput ELG1-luciferase reporter gene assay. Since the level of human ELG1 protein is enhanced in response to genetic stresses, increases in luciferase activity can be used to identify compounds that cause genetic stress.
Assay Protocol Summary: For genotoxicity screening, 2,000 cells in 5 uL/well were dispensed into white, solid-bottom 1536-well plates using a solenoid-based dispenser. Following transfer of 23 nL compound or DMSO vehicle by a pin tool, the plates were incubated 16 hr at 37 °C and 5% CO2. 5 ul ONE-Glo (Promega) was then added to each plate and following a 30 min incubation at room temperature, luciferase activity was quantified on a ViewLux CCD-based plate reader.
A general note: In qHTS, concentration-response curves come from the screen itself.
`COc1ccc(CNC(=O)CNC(=O)c2sc3ccccc3c2Cl)cc1OC`: the “activity change, positive = activation” value was -0.263%.
For the molecule `COc1cc(/C=C/C(=O)OCC(=O)NC2CC2)cc(OC)c1OC`, the “activity change, positive = activation” value was 1.1%.
Still for that read-out and setting: for `C/C(=N\Nc1ncc(Cl)cc1Cl)c1ccc(S(=O)(=O)NCc2ccco2)cc1` the value was 0.852%; for `O=C(CSc1nc2ccccc2c(=O)n1-c1ccccc1F)N1CCOCC1`, 8.89%; for `COC(=O)CSc1nnc(-c2cccnc2)o1`, 1.66%.
For `O=C(CCNC(=O)c1ccc(Br)cc1)NCCCc1ccccc1`, the “activity change, positive = activation” value was 2.41%.
For `C#CCOCCOCCOCCNc1nc(N2CCN(C(=O)[C@H](CCC(=O)O)n3cc(CN)nn3)CC2)nc(N2CCN(C(=O)[C@H](CCC(=O)O)n3cc(CN)nn3)CC2)n1`, the “activity change, positive = activation” value is 0.694%.
With `CCC(CO)Oc1cc(NC(=O)c2ccc(Cl)cc2)c2ncn(C(C)C)c2c1` (centres undefined), the “activity change, positive = activation” value is 5%.
Take `N#CC(Cc1cc2ccccc2n1S(=O)(=O)c1ccccc1)OCc1ccccc1` (centres undefined): the “activity change, positive = activation” value was -2.05%.
Turning to `O=C(COc1ccccc1F)NNC(=O)c1cc(Br)ccc1Cl`, the “activity change, positive = activation” value is -1.83%.
As to `Cc1ccc(C)c(NC(=O)CN(C)C(=O)COc2ccc3ccccc3c2)c1`, the “activity change, positive = activation” value was -2.21%.
The same measure, in the same setting: for `O=C1OC[C@@H]2CCCN2C(=O)[C@H](CC(=O)N(CCO)Cc2ccccc2)C/C=C\CC[C@@H]1Cc1ccc(F)cc1` the value was -3.58%.
For the molecule `CN=C(Nc1cccc(S(=O)(=O)N2CCOCC2)c1)c1ccccc1`, the “activity change, positive = activation” value was 0.167%.
Take `Cn1nnnc1SCC(=O)Nc1sccc1C(N)=O`: the “activity change, positive = activation” value was 4.53%.
`CCc1ccc(C(=O)COC(=O)c2ccco2)cc1`: the Potency is 23.1 µM (active).
In the case of `COc1cc(C)ccc1OCC(=O)OCC(=O)c1ccc[nH]1`, the “activity change, positive = activation” value was 3.48%.
Take `Cn1nnnc1SCC(=O)Nc1nc2ccccc2s1`: the “activity change, positive = activation” value was 14.9%.
Still for that read-out and setting: for `FC(F)(F)c1nc2ccccc2nc1N/N=C/c1ccc(Cl)cc1` the value was -2.13%; for `COc1cc(/C=N/Nc2nn3cnnc3c3ccccc23)cc(OC)c1OC`, -0.781%.
The same measure, in the same setting: for `COc1ccc(C2CC(c3cccs3)=Nc3ccccc3S2)cc1OC` (centres undefined) the value was 0.582%.
Consider `Cc1cc(NC(=O)COC(=O)/C=C/c2ccc(C)o2)no1`, for which the “activity change, positive = activation” value was -0.158%.
For `N#CCCN(C(=O)COC(=O)c1ccc2c(c1)OCCO2)c1ccccc1`, the “activity change, positive = activation” value is 0.0128%.
`COc1ccc(NS(=O)(=O)c2ccc(C(=O)Nc3c(C)n(C)n(-c4ccccc4)c3=O)cc2)cc1`: the “activity change, positive = activation” value is 1.95%.
For the molecule `COc1ccc(S(=O)(=O)N(C)C[C@H]2Oc3ccc(NS(=O)(=O)c4cccs4)cc3CC(=O)N([C@H](C)CO)C[C@H]2C)cc1`, the “activity change, positive = activation” value was 3.98%.
Turning to `CCN1C(=O)c2cccc3c(S(=O)(=O)Nc4ccccc4O)ccc1c23`, the Potency is 23.1 µM (active).
Consider `Cc1cc(CO)nn1-c1ccc([N+](=O)[O-])cc1`, for which the “activity change, positive = activation” value is -0.0391%.
For `Cc1cc(Cl)c(S(=O)(=O)Nc2ccc3c(c2)OCCO3)cc1OCC(N)=O`, the Potency is 23.1 µM (active).
Take `O=C(N[C@@H]1C/C=C\C[C@@H](CC(=O)N(CCO)Cc2ccccc2)C(=O)N[C@H](Cc2ccccc2)COC1=O)OCC1c2ccccc2-c2ccccc21`: the “activity change, positive = activation” value was -0.759%.
Same read-out and setting: the value for `CC(=O)c1sc(NC(=O)C2=NN(c3ccccc3)C(=O)CC2)nc1C` was -0.325%.
Still for that read-out and setting: for `Cc1ccc(NC(=O)COC(=O)C2CC2)cc1S(=O)(=O)N1CCOCC1` the value was -0.783%; for `CCOC(=O)C1=C(C)N(C[C@@H]2CC[C@@H](Cc3ccc(-c4ccccc4)cc3)O2)C(=O)NC1c1ccc([N+](=O)[O-])cc1` (some centres undefined), -1.18%; for `C=CCC[C@H](Cc1ccc(F)cc1)C(=O)OC[C@@H](Cc1c[nH]c2ccccc12)NC(=O)[C@H](CC=C)CC(=O)N[C@H](CO)Cc1ccccc1`, -3.43%.
On to `CCCOC(=O)C1=C(C)NC2=C(C(=O)C(C(=O)OC)C(C)C2)C1c1ccc(N(C)C)cc1` (centres undefined), for which the “activity change, positive = activation” value was 0.467%.
Take `Cc1nc2cc(NC(=O)Nc3cccc(F)c3)ccc2n1C`: the Potency was 0.92 µM (active).
On to `O=C(Nc1ccc2oc(-c3ccc4ccccc4c3)nc2c1)c1cccs1`, for which the Potency was 2.91 µM (active).
With `COc1ccc(C(=O)Nc2ccccc2C(=O)N/N=C/c2ccc(O)c(OC)c2)cc1`, the “activity change, positive = activation” value is -12.2%.
For the molecule `CC(Sc1ccccc1F)C(=O)Nc1cccc(S(=O)(=O)N2CCOCC2)c1` (centres undefined), the “activity change, positive = activation” value is -0.0904%.
`Cn1c(=O)n(C)c2cc(NS(=O)(=O)c3ccc(F)cc3)ccc21`: the Potency is 18.3 µM (active).
As for `c1ccc(CN2CCC(N=C3NN=C(c4ccc5c(c4)OCCO5)CS3)CC2)cc1`, the “activity change, positive = activation” value is 0.435%.
For the molecule `O=C(COC(=O)c1cccc(Br)c1)Nc1cccc2c1C(=O)c1ccccc1C2=O`, the Potency was 13 µM (active).
`O=C(CN1C(=O)NC(Cc2c[nH]c3ccccc23)C1=O)Nc1ccccc1C(F)(F)F` (centres undefined): the “activity change, positive = activation” value is 1.08%.
On to `COc1ccccc1Nc1ncnc2c1oc1ccccc12`, for which the Potency is 14.6 µM (active).
In the case of `Cc1cnc(C(=O)OCC(=O)N2CCc3ccccc32)cn1`, the “activity change, positive = activation” value was 1.68%.
On the same count and under the same terms, for `O=C1NC(Cc2ccc(O)cc2)c2nc3ccc(Cl)cc3c(=O)n2-c2ccccc21` (centres undefined) the value was -0.0778%.
Regarding `COc1ccc(C(=O)Nc2ccccc2C(=O)NCc2ccco2)cc1`, the “activity change, positive = activation” value is 2.53%.
As for `O=C(Nc1nc(-c2cccnc2)cs1)c1ccccc1F`, the Potency was 18.3 µM (active).
On to `Cc1cccc(OCCC(=O)Nc2ccccc2C(N)=O)c1`, for which the “activity change, positive = activation” value is -2.38%.
Consider `N#CNC1=NCN(CCc2ccccc2)CN1`, for which the “activity change, positive = activation” value was -0.27%.
Consider `Cc1cc(NC(=O)CSc2ncc(C(F)(F)F)cc2Cl)no1`, for which the “activity change, positive = activation” value is -0.775%.
